Consider 16 compounds from PubChem BioAssay (NCATS).

Values joined by “and” are separate entries in the source; they are usually repeats but may differ in a detail not shown here. Identical values can stand only once. Results filed as inconclusive are left out. Active and inactive are the calls of the source. Unless noted, calls follow the shape of the full dose curve.

Test [1] can be described thus: Primary qHTS for Huh7 cytotoxicity: counterscreen for inhibitors of MERS-S pseudotyped particle cell entry (AID 1479147). The conditions noted are these: outcome: dose series up to 57.1 µM unless noted. A general note: qHTS replaces the single test concentration by a dilution series.
A short description of test [2]: Primary qHTS for inhibitors of MERS-S pseudo-typed particle cell entry (AID 1479149). Also: nearly all actives have a fitted effect of over 60% in size. As to activity change, negative = inhibition: % is scaled to controls: 0 for no effect and ±100 for the full control effect.
Test [3] in a line: Primary qHTS for Vero E6 cytotoxicity: counterscreen for inhibitors of SARS-S pseudo-typed particle cell entry (AID 1479150). The conditions noted are these: outcome: dose series up to 57.1 µM unless noted.
In test [4] the test system is CRL-7250. Nature of the test: qHTS assay to identify novel small-molecules to repurpose for Merkel cell carcinoma treatment (AID 1296009; active = well fitted inhibition curve with a large enough effect; also: nearly all actives have a fitted effect of over 60% in size). The conditions noted are these: MCC and control cell lines, CellTiter-Glo viability, 72 h; series mostly up to 92 µM. In a few lines:
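Cells exposed to NPC (8-point) and MIPE (11-point) compound dilutions for 72 hr at 37 degree celsius; viability read by CellTiter-Glo luminescence, normalized to no-cell and DMSO in-plate controls.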

The nature of test [5]: Confirmatory qHTS for VERO E6 Cytotoxicity Assay: Counterscreen for SARS-CoV-2 CPE Assay (AID 1508605). Also: nearly all actives have a fitted effect of over 60% in size. Also: potency is read from the fitted curve at half-maximal effect.
Test [6] is described as follows: Confirmatory qHTS for activators (rescue) of SARS-CoV-2 Cytopathic Effect (CPE) (AID 1508606). Also: nearly all actives have a fitted effect of over 70% in size. Also: potency is read from the fitted curve at half-maximal effect.
Test [7] in a line: qHTS for Inhibitors of the Functional Ribonucleoprotein Complex (vRNP) of Lymphocytic Choriomeningitis Arenaviruses (LCMV): Viability assay - alamar blue signal for LCMV Primary Screen (AID 1347085; calls by dose curve; tested in HEK293 reporter line; also: potency is read from the fitted curve at half-maximal effect; nearly all actives have a fitted effect of over 80% in size).
Test [8] in a line: Cytotoxicity counterscreen for inhibitors of SARS-CoV-2 cell entry (AID 1645845). Also: nearly all actives have a fitted effect of over 50% in size. In a few lines: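 Expi293F/hACE2 cells seeded overnight; cpd pin-transferred in DMSO, 1 h preincubation, + media, 48 h 37 C 5% CO2; ATPLite 1step luminescence; normalized to cells and no cells.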
For orientation: A counterscreen serves to expose hits that act by an unwanted route or on another target.

A short description of test [9]: Primary qHTS to identify inhibitors of SARS-CoV-2 cell entry (AID 1645846). Also: nearly all actives have a fitted effect of over 45% in size. The conditions noted are these: activity change, negative = inhibition: at 57.1 µM (top of the series) unless noted. Summed up: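 Using luciferase-reporting pseudoviruses carrying Wuhan-Hu-1 spike, the screen tracks entry into stably ACE2-expressing cells over 48 hr. Activity is expressed relative to spike particles versus particles lacking any fusion protein.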

Test [10] is described as follows: Primary qHTS for inhibitors of SARS-S pseudo-typed particle cell entry (AID 1479145). Also: nearly all actives have a fitted effect of over 45% in size. As to activity change, negative = inhibition: % is scaled to controls: 0 for no effect and ±100 for the full control effect.

As for `CC1(C)OC(=O)C(OCC2CC2)=C1c1ccc(S(C)(=O)=O)cc1`, the result in test [1] and in test [3] was inactive. Moreover, the Potency entry in test [2] and in [4] was “inactive” each time.

On to `C[C@@H]1O[C@@H](O[C@H]2[C@H](OC(=O)[C@]34CCC(C)(C)C[C@H]3C3=CCC5[C@@]6(C)CC[C@H](O[C@@H]7O[C@H](CO[C@@H]8OC[C@H](O)[C@H](O)[C@H]8O)[C@@H](O)[C@H](O)[C@H]7O)C(C)(C)C6CC[C@@]5(C)[C@]3(C)C[C@H]4O)OC[C@@H](O)[C@@H]2O)[C@H](O)[C@H](O[C@@H]2OC[C@](O)(CO)[C@H]2O)[C@H]1O[C@@H]1OC[C@H](O)[C@H](O[C@@H]2OC[C@@H](O)[C@H](O)[C@H]2O)[C@H]1O` (some centres not stated), for which the Potency in test [5] was 1.91 µM (active). Moreover, the outcome in test [4] was “inactive [at 9.27 µM]”.

`CCC(=O)c1cc(-c2ccc(Cl)cc2)n(-c2ccc(S(N)(=O)=O)cc2)c1C`: the Potency result in [5], in [6] and in [4] was “inactive” in each case.

As to `CN(C)CCOc1cc(-c2cn[nH]c2)ccc1NC(=O)C1COc2ccccc2O1` (configuration not stated), the Potency in test [7] is 27.3 µM (active). Besides, the Potency result in test [8] and in test [4] was “inactive” throughout. Besides, in [9], the activity change, negative = inhibition was -42.9%.

Consider `O=C1NC(=O)/C(=C/c2cccc(C(F)(F)F)c2)S1`, for which the Potency result in test [5] and in [4] was “inactive” throughout.

On to `COc1ccc(CN2CCN(CCCSc3cc(C(C)(C)C)c(O)c(C(C)(C)C)c3)CC2)c(OC)c1OC`, for which, in test [5], the Potency entry is “inactive”. The outcome in test [4] is “inactive [at 9.27 µM]”.

As to `Cc1onc(-c2ccccc2)c1C(=O)N[C@@H]1C(=O)N2[C@@H]1SC(C)(C)[C@@H]2C(=O)O`, the Potency entry in test [10], in test [2], in test [8] and in [4] was “inactive” in each case. Besides, the result in test [1] and in test [3] was inactive. Also, the activity change, negative = inhibition in [9] is -25.7%.

For `CCc1ccc(Cc2ccc3c(c2)[C@]2(OC3)O[C@H](CO)[C@@H](O)[C@H](O)[C@H]2O)cc1`, the Potency result in test [10], in test [8] and in test [4] was “inactive” each time. Besides, the outcome in [1] and in [3] was inactive.

As to `CCc1c(Cl)c(O)c(Cl)c(O)c1C(=O)O[C@H]1[C@H](O)[C@H](OC)[C@H](OC/C2=C\C=C\C[C@H](O)/C(C)=C\[C@H](CC)[C@@H](O[C@@H]3OC(C)(C)[C@@H](OC(=O)C(C)C)[C@H](O)[C@@H]3O)/C(C)=C/C(C)=C/C[C@@H]([C@@H](C)O)OC2=O)O[C@@H]1C`, the Potency entry in test [10] and in test [4] was “inactive” throughout. Also, the compound was classed as inactive in [1] and in test [3].

With `Cc1[nH]c(/C=C2\C(=O)Nc3ccc(S(=O)(=O)N(C)c4cccc(Cl)c4)cc32)c(C)c1C(=O)N1CCN(C)CC1`, the Potency result in test [5], in test [6], in test [8] and in test [4] was “inactive” each time.

Consider `CCc1cccc(CC)c1-n1c(C=C(C)C)c(C(=O)N2CCNCC2)cc(-c2nc(-c3ccc(C(F)(F)F)cc3)cs2)c1=O`, for which the Potency result in [5], in [6] and in test [4] was “inactive” each time.

Take `COc1ccccc1OCCNCC(O)CCOc1cccc2[nH]c3ccccc3c12` (configuration not stated): the Potency result in test [5] and in test [4] was “inactive” in each case. Moreover, the Potency in test [6] is 10 µM (active).

Take `CCC(=O)NS(=O)(=O)c1ccc(-c2c(-c3ccccc3)noc2C)cc1`: the Potency entry in test [10], in test [2], in test [8] and in test [4] was “inactive” in each case. Besides, the result in test [1] and in test [3] was inactive. Further, in test [9], the activity change, negative = inhibition is -22.2% and -23.1%.

As for `Cn1nc(C(C)(C)C)cc1C(=O)N[C@@H](Cc1cccc(Cl)c1)C(=O)NCC#N`, the Potency result in [5] and in [4] was “inactive” in each case. Besides, the Potency in test [6] was 0.224 µM (active).

Consider `CC(=O)O[C@]1(C(C)=O)CC[C@H]2[C@@H]3C=C(Cl)C4=CC(=O)[C@@H]5C[C@H]5[C@]4(C)[C@@H]3CC[C@@]21C`, for which the Potency in [7] is 24.3 µM (active). Besides, the Potency result in [4] is “inactive”.

Regarding `CCOc1nc2cccc(C(=O)OCc3oc(=O)oc3C)c2n1Cc1ccc(-c2ccccc2-c2noc(O)n2)cc1`, the Potency result in test [10], in [2], in test [8] and in [4] was “inactive” throughout. For the same compound, the result in [1] and in [3] was inactive. Further, the activity change, negative = inhibition in test [9] was -28.5%.
